Results from PubChem BioAssay AID504333 (National Center for Advancing Translational Sciences (NCATS), 2011).
Among all 360,000 compounds or so, about 16,000 (4.4%) were called active. Roughly 9% stayed inconclusive and do not appear here. The sample holds actives, similar compounds and a random draw of the others, so the mix is not that of the screen. Values without a mark were called inactive. Calls come from the whole dose curve; as a rule, active = well fitted inhibition curve with a large enough effect; inconclusive = small, poorly fitted or top-dose-only effect; inactive = no such curve, though single readings can be large or run the other way.

molecular target: Bromodomain adjacent to zinc finger domain protein 2B (Homo sapiens) (UniProt Q9UIF8); test: qHTS Assay for Inhibitors of BAZ2B; settings: AlphaScreen BAZ2B-H3K14Ac peptide displacement; series mostly up to 114 µM; activity change, negative = inhibition: at the top concentration; note: nearly all actives have a fitted effect of over 60% in size
In short: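 Inhibition is scored as reduced AlphaScreen emission. The BAZ2B/b-H3(5-23)K14Ac complex (50 nM each) in PBS pH 7.4, 0.01% Tween-20 meets compound (up to 110 uM) for 30 min at RT before bead addition.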
% is set by controls: 0 for no effect and ±100 for the full control effect; potency is the fitted concentration of half-maximal effect.

Bromodomain adjacent to zinc finger domain protein 2B (Homo sapiens), sequence (Q9UIF8 whole entry, looked up, the tested form may be a part): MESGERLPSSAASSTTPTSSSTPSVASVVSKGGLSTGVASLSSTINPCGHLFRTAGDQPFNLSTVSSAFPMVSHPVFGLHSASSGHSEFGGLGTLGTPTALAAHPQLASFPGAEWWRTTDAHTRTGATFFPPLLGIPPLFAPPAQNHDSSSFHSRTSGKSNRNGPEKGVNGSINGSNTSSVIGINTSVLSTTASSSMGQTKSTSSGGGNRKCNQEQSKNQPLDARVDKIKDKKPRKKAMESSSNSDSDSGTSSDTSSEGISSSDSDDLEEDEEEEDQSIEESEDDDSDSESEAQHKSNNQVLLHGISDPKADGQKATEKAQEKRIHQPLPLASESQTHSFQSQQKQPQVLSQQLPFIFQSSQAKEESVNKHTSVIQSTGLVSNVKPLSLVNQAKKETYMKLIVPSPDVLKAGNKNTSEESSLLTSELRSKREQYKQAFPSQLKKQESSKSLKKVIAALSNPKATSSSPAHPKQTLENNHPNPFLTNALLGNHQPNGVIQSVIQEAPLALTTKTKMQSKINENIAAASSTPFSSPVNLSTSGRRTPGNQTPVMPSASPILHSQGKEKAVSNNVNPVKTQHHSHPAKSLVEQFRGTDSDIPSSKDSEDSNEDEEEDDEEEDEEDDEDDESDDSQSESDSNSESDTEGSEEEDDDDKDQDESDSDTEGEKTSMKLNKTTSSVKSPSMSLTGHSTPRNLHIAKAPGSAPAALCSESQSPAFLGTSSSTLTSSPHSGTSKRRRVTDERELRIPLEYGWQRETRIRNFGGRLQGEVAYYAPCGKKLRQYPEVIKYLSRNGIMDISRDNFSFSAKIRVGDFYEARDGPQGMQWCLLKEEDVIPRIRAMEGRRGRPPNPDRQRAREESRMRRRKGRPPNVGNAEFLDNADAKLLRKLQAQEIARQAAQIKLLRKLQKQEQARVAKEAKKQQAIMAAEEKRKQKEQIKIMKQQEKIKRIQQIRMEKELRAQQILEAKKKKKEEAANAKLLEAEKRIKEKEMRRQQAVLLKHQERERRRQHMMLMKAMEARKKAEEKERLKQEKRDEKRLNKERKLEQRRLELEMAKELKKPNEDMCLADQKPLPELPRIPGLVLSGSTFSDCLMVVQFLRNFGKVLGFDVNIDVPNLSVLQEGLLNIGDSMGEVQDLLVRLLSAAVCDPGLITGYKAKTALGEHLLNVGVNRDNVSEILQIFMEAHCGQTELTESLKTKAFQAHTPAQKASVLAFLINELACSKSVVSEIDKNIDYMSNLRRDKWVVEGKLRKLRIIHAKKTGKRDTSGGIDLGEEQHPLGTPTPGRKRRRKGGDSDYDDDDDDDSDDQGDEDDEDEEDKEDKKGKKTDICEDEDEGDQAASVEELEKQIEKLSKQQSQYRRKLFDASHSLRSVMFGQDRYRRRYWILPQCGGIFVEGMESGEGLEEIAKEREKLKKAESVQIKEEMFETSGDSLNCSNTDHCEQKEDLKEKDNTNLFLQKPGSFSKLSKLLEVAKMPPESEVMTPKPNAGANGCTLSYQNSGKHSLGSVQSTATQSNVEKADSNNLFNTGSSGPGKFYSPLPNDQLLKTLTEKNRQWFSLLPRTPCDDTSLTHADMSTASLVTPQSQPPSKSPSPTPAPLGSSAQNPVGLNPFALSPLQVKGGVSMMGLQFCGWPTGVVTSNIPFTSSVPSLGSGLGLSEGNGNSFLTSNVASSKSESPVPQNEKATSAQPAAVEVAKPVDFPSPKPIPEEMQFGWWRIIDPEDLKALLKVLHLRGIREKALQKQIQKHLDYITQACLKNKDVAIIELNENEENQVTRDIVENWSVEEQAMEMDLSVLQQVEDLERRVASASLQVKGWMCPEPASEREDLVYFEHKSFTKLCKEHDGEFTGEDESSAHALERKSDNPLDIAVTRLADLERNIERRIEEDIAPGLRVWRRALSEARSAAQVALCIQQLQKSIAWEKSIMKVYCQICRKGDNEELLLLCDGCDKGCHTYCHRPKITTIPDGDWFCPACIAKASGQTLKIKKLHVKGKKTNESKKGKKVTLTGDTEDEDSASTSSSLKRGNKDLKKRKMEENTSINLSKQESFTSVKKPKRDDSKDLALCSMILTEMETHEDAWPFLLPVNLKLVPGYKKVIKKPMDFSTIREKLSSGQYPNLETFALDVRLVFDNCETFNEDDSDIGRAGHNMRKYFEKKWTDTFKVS

In order of rising “activity change, negative = inhibition” value:
1. Cc1ccc(/C=C2/SC(=S)N(CCC(=O)NCCCN3CCOCC3)C2=O)cc1  -37.2%
2. Cc1ccc(CS(=O)(=O)c2ncc(Cl)c(C(=O)Nc3nnc(C)s3)n2)cc1  -35.7%
3. Cc1cccc(NC(=O)c2nc(S(=O)(=O)Cc3ccccc3)ncc2Cl)c1  -35.2%
4. Cc1ccc(OCCCC(=O)Nc2ccc(N3CCOCC3)cc2)cc1  -34.6%
5. O=C1/C(=C\c2ccccc2Cl)SC(=S)N1CCC(=O)N1CCCc2ccccc21  -33.1%
6. Cc1ccc(NC(=O)CCC(=O)N/N=C/c2ccco2)c(C)c1  -32.8%
7. C/C(=N\N1CCN(Cc2ccc(C)cc2)CC1)c1ccco1  -28.7%
8. CC(C)CC(=O)N1CCN(Cc2cccc(Cl)c2)CC1  -27.4%
9. Cc1ccc(O)c(NC(=O)CCS(=O)(=O)c2nc(-c3ccc4c(c3)OCO4)cc(C(F)(F)F)n2)c1  -27%
10. Fc1ccc(-c2nn(-c3ccccc3Cl)c3c2cnc2ccccc23)cc1  -26.2%
11. CCOc1cccc(NC(=O)CSc2ncc(-c3ccc(Cl)cc3)[nH]2)c1  -26.2%
12. CCOc1ccccc1NC(=O)c1ccc2c(c1)CCN2S(=O)(=O)c1ccc(C)cc1  -25.9%
13. Cc1ccc(-c2nn(-c3ccccc3)cc2/C=C/C(=O)Nc2cccc(S(N)(=O)=O)c2)cc1  -24.1%
14. O=C(NCc1ccc(Cl)cc1)c1cc2c(nc3sccn32)s1  -21.6%
15. O=C(CN1c2ccccc2S(=O)(=O)c2ccccc21)Nc1cccc(C(F)(F)F)c1  -20%
16. CCOc1ccc(C(=O)c2cn(Cc3ccc(F)cc3)c3ccc(F)cc3c2=O)cc1  -19.7%
17. COc1ccccc1C(=O)NCCn1cc(SCc2ccccc2Cl)c2ccccc21  -19.3%
18. Cc1ccccc1C(=O)Nc1cc(C)c(O)c(-c2nc3ccccc3o2)c1  -18.7%
19. CCOC(=O)c1cccc(NC(=O)c2cc(S(=O)(=O)N3CCCC(C)C3)cn2C)c1 (stereo unspecified)  -18.7%
20. CCOC(=O)c1ccc(NC(=O)CC2C(=O)N(c3ccccc3)C(=O)N2Cc2cccs2)cc1 (stereo unspecified)  -17.8%
21. Cc1cccc(NC(=O)C2CCCN2S(=O)(=O)c2cccc3nsnc23)c1C (stereo unspecified)  -17.8%
22. CN1C(=O)c2ccccc2Sc2ccc(NC(=O)Cc3ccc(Cl)cc3)cc21  -16.3%
23. Cc1oc2ccc(O)c(CN3CCCCC3)c2c1C(=O)Nc1cccc(C(F)(F)F)c1  -14.8%
24. COc1ccc(-c2nn(-c3ccccc3)cc2CN2CCCO2)c(F)c1  -14.8%
25. CCC(=O)Nc1cccc(C(=O)OCc2cc(=O)n3nc(CC)sc3n2)c1  -13.9%
26. COCCn1c(SCC(=O)c2cc(C)ccc2C)nc2cc(C(=O)NC3CCCC3)ccc2c1=O  -11.7%
27. O=C(COc1ccccc1[N+](=O)[O-])N/N=C/c1ccc[nH]1  -11.5%
28. Cc1ccccc1CNC(=O)CCc1cn(Cc2ccccc2C)c2ccccc12  -10.3%
29. COc1cccc(CNC(=O)c2ccc3c(Cl)c4c(nc3c2)CCCC4)c1  -9.46%
30. Cc1ccc(-c2nc(CS(=O)(=O)CC(=O)NCc3ccccc3Cl)c(C)o2)cc1  -9.42%
31. COc1ccc(C(=O)/C=C/c2ccc(-c3ccccc3)cc2)cc1CSCC(=O)O  -9.18%
32. COc1ccc2c(c1)N(C)/C(=C1/SC(=S)N(NC(C)=O)C1=O)S2  -7.93%
33. CCc1cc2c(cc3c(=O)n(CC(=O)NCc4cccc(Cl)c4)nc(CC)n32)s1  -7.23%
34. CCOc1ccc2oc(=O)cc(CN3CCN(C(=O)c4ccc(F)cc4)CC3)c2c1  -6.12%
35. CCOc1ccc(C2C(C(=O)Nc3ccc(Cl)cc3)=C(C)Nc3nc(C(F)(F)F)nn32)cc1 (stereo unspecified)  -5.74%
36. O=C(COc1ccccc1[N+](=O)[O-])NC1CC1  -4.34%
37. CC1=C(C(=O)Nc2ccccc2Cl)C(c2cccs2)n2ncnc2N1 (stereo unspecified)  -4.03%
38. COc1ccc(CCNC(=O)c2cc(=O)c3c(C)cc(C)cc3o2)cc1OC  -3.78%
39. COc1ccc(-c2nc(CN3CCN(c4ncccn4)CC3)c(C)o2)cc1C  -3.56%
40. O=C(O)c1ccc2c(c1)C(=O)N(NC(=O)c1ccc(O)cc1)C2=O  -2.56%
41. CC1CC(C)CN(CCOc2cccc3ccccc23)C1 (stereo unspecified)  -2.56%
42. COc1ccc(-c2nnc(SCC(=O)Nc3ccc(C(C)C)cc3)nc2-c2ccc(OC)c(OC)c2)cc1OC  -2.33%
43. CCOC(=O)c1cc(-c2ccccc2)n(CCC(=O)Nc2ccccc2CC)c1C  -1.42%
44. CCOc1ccccc1NC(=O)Cn1c(=O)n(-c2cccc(C)c2)c(=O)c2c1c1cc(OC)ccc1n2C  -1.41%
45. CCOC(=O)c1ccc(NC(=O)C2CC(=O)NC(=Nc3ccc(C)c(C)c3)S2)cc1 (stereo unspecified)  -0.662%
46. N#C/C(=C/c1ccc(N2CCOCC2)o1)C(=O)N1CCOCC1  -0.368%
47. Cc1nnc(NCc2ccccc2)c2c1nnn2Cc1ccc(F)cc1  -0.128%
48. Cc1cc(OCC(=O)Nc2ncn[nH]2)c(C)c(C)c1Br  0.164%
49. Cc1ccc2c(=O)c(C(=O)c3cccc(Cl)c3)cn(CC(=O)NCc3ccccc3)c2n1  0.489%
50. CCCCN1CC(c2nc3ccccc3n2CCCCOc2ccc(C)cc2C)CC1=O (stereo unspecified)  0.797%
51. CCOC(=O)c1ccc(NC(=O)c2ncn(-c3ccccc3)n2)cc1  1.63%
52. Cc1ccc(CNC(=O)Cn2c(=O)ccc3cc(S(=O)(=O)N4CCCC4)ccc32)cc1  1.64%
53. CC(NC(=O)c1cc(Sc2ccc(F)cc2F)nc2ccccc12)c1ccccc1 (stereo unspecified)  1.71%
54. Fc1ccc(-n2ncc3c(Nc4ccc(Oc5ccccc5)cc4)ncnc32)cc1  2.34%
55. COc1ccc(/C=C/C(=O)N2CCCC2)cc1OC  2.76%
56. CCOc1ccc2nc(N3CCC(C(=O)Nc4cc(C)ccc4C)CC3)sc2c1  3.43%
57. COc1ccc(-c2nn(-c3ccccc3)cc2/C=C\C(=O)N2CCOCC2)cc1[N+](=O)[O-]  3.98%
58. COc1cccc(CNC(=O)Cn2c(=O)c3cccn3c3ccc(F)cc32)c1OC  4.05%
59. CN(C)C(=O)c1nc2ccc(Cl)cn2c1CN1CCN(c2ncccn2)CC1  4.33%
60. CN1C(=O)c2[nH]nc(-c3ccc(F)cc3)c2C1c1ccccn1 (stereo unspecified)  5.35%
61. O=[N+]([O-])c1ccccc1OCCCCN1CCCCC1  5.81%
62. N#C/C(=C\c1ccccc1C(F)(F)F)C(=O)Nc1ccccc1F  6.18%
63. Cc1cc(OCCCC(=O)NCCN2C(=O)S/C(=C\c3cccnc3)C2=O)ccc1Cl  6.35%
64. Cc1cc(NS(=O)(=O)c2ccc3oc(=O)c4ncn(C)c4c3c2)ccc1Br  6.88%
65. COc1ccc2oc(=O)cc(CN3CCOCC3)c2c1  7.09%
66. CCOC(=O)c1cnc2c(C)cc(Cl)cc2c1NCCc1ccc(OC)c(OC)c1  8.49%
67. COc1ccc(CNC(=O)c2cc3c(=O)[nH]c4ccc(C)cc4c3s2)c(OC)c1  9.8%
68. COc1ccc(-c2nnc(SCC(=O)NC3CCCCC3)o2)cc1OC  11.7%
69. O=c1cc(Cn2nnc(-c3ccc(Cl)cc3)n2)nc2sccn12  13.1%
70. CCOc1cc(CN2CCN(C(=O)CC(C)C)CC2)ccc1OC  14.7%
71. CCOC(=O)c1c(-c2ccc(OC)cc2)oc2ccc(OCc3ccc(C(=O)OC)cc3)cc12  18.6%
72. CC(C)CC(=O)NCC(c1ccc2c(c1)OCO2)N1CCN(c2ccc(F)cc2)CC1 (stereo unspecified)  22.9%
73. CCOC(=O)c1ccc(CN(Cc2ccccc2)S(=O)(=O)c2ccc(Cl)cc2)cc1  47.5%

CN1/C(=c2/s/c(=C3/C(=O)N(c4ccccc4)NC3=Nc3ccccc3)n(C)c2=O)C(C)(C)c2ccccc21 was tested, and the Potency was 10 µM (active).
For Cc1ccc(Nc2c(-c3ccc(Cl)cc3)nc3sccn23)c(C)c1, the Potency was 28.2 µM (active).
With COC(=O)c1ccc(COc2ccc(/C=C/C(=O)c3ccc(OC)c(CSCC(=O)O)c3)cc2OC)cc1 the Potency was 39.8 µM (active).
In the case of CCOc1cc(-c2nnc(SCC(=O)NC3CCCCC3)nc2-c2ccc(OC)c(OCC)c2)ccc1OC, the Potency is reported as 79.4 µM (active).
For CCC(=C/c1sc2ccc3ccccc3c2[n+]1C)/C=C1\Sc2ccc3ccccc3c2N1C, the Potency was 50.1 µM (active).
With N#C/C(=C\C1=C(N2CCOCC2)C(=C\c2ccccc2)/CC1)C(=O)Nc1ccccc1F the Potency was 2 µM (active).
For CC(=O)N1C(=O)/C(=C2\SC(=S)N(NC(=O)c3ccc(O)cc3)C2=O)c2ccccc21, the Potency was 39.8 µM (active).
With Cc1ccc(N=C2NC(=O)/C(=C/C=C/c3ccco3)S2)cc1C the Potency was 44.7 µM (active).
With CCOc1ccc(N(C)Cc2cc(=O)oc3ccc(OC)cc23)cc1 the Potency was 22.4 µM (active).
With CCOC(=O)c1cnc2c(C)cc(C)cc2c1Nc1ccc(N2CCOCC2)cc1 the Potency was 7.08 µM (active).
In the case of CC1CN(CCOc2ccccc2[N+](=O)[O-])CC(C)O1 (stereo unspecified), the Potency is reported as 25.1 µM (active).
For C=CCN(CC=C)CCOc1ccccc1[N+](=O)[O-], the Potency was 39.8 µM (active).
With CN=C1C=C/C(=N/N=c2\ccn(O)cc2C)C=C1C the Potency was 35.5 µM (active).
For CSc1nnc(NC(=O)c2nc(S(=O)(=O)Cc3ccc(C)cc3)ncc2Cl)s1, the Potency was 56.2 µM (active).
In the case of Cc1ccc(CN2CCN(c3ncccn3)CC2)c(C)c1, the Potency is reported as 50.1 µM (active).
For Cc1ccc(CN2CCN(/N=C/c3ccco3)CC2)c(C)c1, the Potency was 50.1 µM (active).
In the case of COc1ccc(-c2nn(-c3ccccc3)cc2/C=C2/SC(=S)N(CCCC(=O)O)C2=O)c(C)c1, the Potency is reported as 50.1 µM (active).
For Cc1ccc(-c2nn(-c3ccccc3)cc2/C=C2\SC(=S)N(CCCCCC(=O)O)C2=O)o1, the Potency was 6.31 µM (active).
With CN(C)S(=O)(=O)c1cccc(-c2nn(-c3ccccc3)cc2/C=C2\SC(=S)N(CC(=O)O)C2=O)c1 the Potency was 50.1 µM (active).
CC(C)CC(=O)N1CCN(Cc2ccccc2Br)CC1 was tested, and the Potency was 50.1 µM (active).

In order of rising “activity change, negative = inhibition” value:
1. Cc1ccc(CN2CCC(CNC(=O)c3cnn(-c4ccc(C)cc4)c3C3CCN(C(=O)OC(C)(C)C)CC3)CC2)cc1  -7.01% [at 57.1 µM]
2. Cc1ccc(Cl)cc1N(C)C(=O)C1CCCN(c2ncnc3onc(-c4ccc(F)cc4)c23)C1 (stereo unspecified)  3.17% [at 57.1 µM]
3. Cc1ccc2c(=O)c(C(=O)c3ccc(Cl)cc3)cn(CC(=O)NC3CCCCC3)c2n1  8.9% [at 57.1 µM]
